Only some compounds are listed: those with a hit (about 1.2% of all), similar ones and a draw of the others.
RGS4-Gao reg – modulates binding of RGS4 to human Galphao; P09471; binding response (% of control), % at 10 µM; hit rate 0.33% among 220,000; Multiplexed bead flow cytometry; actives lie on both sides; in the data active = binding response below about 49% or above about 150%; inactive = in between;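 note: fluorescent Galphao activated with aluminum fluoride binding bead-coupled RGS4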
Target sequence (P09471 whole entry, looked up): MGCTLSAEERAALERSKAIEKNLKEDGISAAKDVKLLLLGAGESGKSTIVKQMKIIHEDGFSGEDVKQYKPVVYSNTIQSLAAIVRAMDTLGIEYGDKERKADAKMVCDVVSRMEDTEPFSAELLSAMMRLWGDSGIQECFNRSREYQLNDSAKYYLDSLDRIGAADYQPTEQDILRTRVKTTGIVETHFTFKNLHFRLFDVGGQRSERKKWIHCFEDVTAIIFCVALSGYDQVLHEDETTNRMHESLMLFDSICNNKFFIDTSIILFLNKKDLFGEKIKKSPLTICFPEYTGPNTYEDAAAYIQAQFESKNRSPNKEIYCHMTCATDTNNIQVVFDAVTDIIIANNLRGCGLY
RGS16-Gao HTS – RGS16-Galphao interaction regulator (human); hit rate 0.38% among 220,000; binding response (% of control), % at 10 µM; bead-based flow cytometry RGS16-Galphao binding, fluorescence; actives lie on both sides;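 note: Galphao activated by GDP with aluminum fluoride before binding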
GSH bead fluor – compound fluoresces at 488/530 nm on GSH beads | hit rate 0.25% among 190,000 | fluorescence (KMESF) at 10 µM | GSH beads flow cytometry, compound fluorescence 488/530 nm; hits give high values; in the data active = fluorescence above about 89;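 note: glutathione beads carrying GST-tagged Bcl family fusion proteins plus one bare bead set; values are compound well signal with DMSO vehicle wells as background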
RGS8-Gao – regulators of human RGS8-Galphao interaction. response (percent of control binding), % at 10 µM. hit rate 0.34% among 220,000. AID 1423. multiplexed bead flow cytometry, RGS8-Galphao binding; actives lie on both sides. P09471; in the data active = response below about 60% or above about 140%; inactive = in between;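 note: Galphao activated as the GDP aluminium fluoride complex binding bead-coupled RGS8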
Avidin fluor – compound fluoresces at 488/530 nm on avidin beads; compound fluorescence 488/530 nm, flow cytometry; hits give high values; fluorescence (KMESF) at 10 µM; hit rate 0.38% among 220,000; AID 1775; in the data active = fluorescence above about 47
RGS7-Gao – regulators of human RGS7-Galphao interaction. Multiplexed bead flow cytometry, RGS7-Galphao binding; actives lie on both sides. binding response (% of control), % at 10 µM. hit rate 0.35% among 220,000; in the data active = binding response below about 49% or above about 150%; inconclusive = no clear call, values can overlap the other calls; inactive = in between;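 note: fluorescent Galphao held in activated GDP-AlF4 state binding bead-coupled RGS7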
RGS4-Gao HTS – RGS4-Galphao interaction regulator (human); shares compounds with RGS16-Gao HTS; multiplexed bead flow cytometry, RGS–Galpha-o binding; RGS4–Galpha-o binding response, % at 10 µM; hit rate 99% among 1,600;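 note: fluorescently labeled Galpha-o bound to GDP with aluminium fluoride binding biotinylated RGS beads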
Biotin-avidin – counter-screen: compounds disrupting biotin binding to avidin beads; shares compounds with RGS16-Gao HTS; streptavidin beads, fluorescein-biotin binding, flow cytometry; inhibition, % at 10 µM; 1,700 tested, under 10 active; AID 1783;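 active = inhibition above 50%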;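 note: median green fluorescence of gated singlet beads compared with DMSO control wells; 0% = DMSO wells and 100% = complete loss of bead fluorescence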
RGS8-Gao single – RGS8-Galphao interaction regulation, single point confirmation; shares compounds with RGS16-Gao HTS; binding response (% of control), % at 10 µM; hit rate 3% among 1,700; AID 1836; bead-based flow cytometry RGS8-Galphao binding, fluorescence; actives lie on both sides; in the data active = binding response below about 72% or above about 130%; inactive = in between;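 note: Galphao activated as GDP AlF4 complex before binding bead RGS8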
RGS7-Gao confirm – RGS7-Galphao interaction regulation, single point confirmation | bead-based flow cytometry RGS7-Galphao binding; actives lie on both sides | response (percent of control binding), % at 10 µM | AID 1837 | hit rate 7.8% among 1,700 | shares compounds with RGS16-Gao HTS; in the data active = response below about 75% or above about 130%; inactive = in between;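 note: fluorescent Galphao activated with GDP and aluminum fluoride binding bead-coupled RGS7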
RGS16-Gao single – confirmation of regulators of human RGS16-Galphao interaction; shares compounds with RGS16-Gao HTS; bead-based flow cytometry, RGS16-Galphao binding; actives lie on both sides; response (% of control binding), % at 10 µM; hit rate 4% among 1,700; in the data active = response below about 74% or above about 130%; inactive = in between;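 note: Galphao activated as the GDP aluminium fluoride complex binding bead-coupled RGS16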
RGS4-Gao confirm – confirmation of regulators of human RGS4-Galphao interaction | shares compounds with RGS16-Gao HTS | RGS4-Galphao binding, multiplexed bead flow cytometry; actives lie on both sides | binding response (% of control), % at 10 µM | hit rate 4% among 1,700 | AID 1840; in the data active = binding response below about 74% or above about 130%; inactive = in between
RGS19-Gao conf – RGS19-Galphao interaction regulation, single point confirmation | AID 1841 | response (percent of control binding), % at 10 µM | bead-based flow cytometry RGS19-Galphao binding; actives lie on both sides | hit rate 5% among 1,700 | shares compounds with RGS16-Gao HTS; in the data active = response below about 50% or above about 160%; inactive = in between;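 note: 100% = no compound control and 0% = blank background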
Target sequence (P09471 whole entry, looked up): as above
Target sequence (P49795 whole entry, looked up): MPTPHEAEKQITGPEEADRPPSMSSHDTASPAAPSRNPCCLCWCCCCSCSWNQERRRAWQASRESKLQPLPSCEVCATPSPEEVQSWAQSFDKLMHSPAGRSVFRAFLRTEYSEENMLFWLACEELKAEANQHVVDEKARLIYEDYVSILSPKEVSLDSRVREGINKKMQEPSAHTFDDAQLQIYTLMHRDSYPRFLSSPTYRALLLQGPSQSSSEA
An asterisk follows results filed as active; ? = inconclusive; . = no result shown; ! = not confirmed by another sample; [ ] = dose if it differs, or a comment. Unless noted, the rule behind the calls is not given here.

SMILES | RGS4-Gao reg | RGS16-Gao HTS | GSH bead fluor | RGS8-Gao | Avidin fluor | RGS7-Gao | others
COc1ccccc1-n1c(O)c(C=Nc2c(C)n(C)n(-c3ccccc3)c2=O)c(=O)[nH]c1=O | 99 | 100 | 261* | 102 | 8 | 102
C=CCn1c(O)c(C=NCCN(C)C)c(=O)[nH]c1=O | 93 | 97 | 4 | 102 | 16 | 93
O/N=C1\CCC2CN(C3CCCCC3)CC2C1 (centres undefined) | 103 | 107 | 8 | 105 | 12 | 103
Cc1ccc(C2C(S(C)(=O)=O)=C(O)C(=O)N2c2ccccc2)cc1 (centres undefined) (tested in a mixture with another compound) | 94 | 100 | 9 | 95 | 13 | 94
O=C(COc1ccc2ccccc2c1)N1CCN(CC2CC3C=CC2C3)CC1 (centres undefined) | 100 | 110 | 17 | 104 | 50* | 112
Cc1ccc(S(=O)(=O)Cc2ccc(C(=O)N3CCC4(CC3)OCCO4)o2)cc1 | 84 | 51 | 26 | 90 | 7 | 88
O=c1[nH]c(O)c(/C=C2\C=NN=C2c2ccccc2)c(=O)[nH]1 | 93 | 84 | 266* | 84 | 5 | 87
CC(C)(C)n1cc(C(=O)c2ccccc2)cc1-c1ccccc1 | 99 | 104 | . | 98 | 3 | ?
NC(Cc1ccccc1)c1nc(-c2ccccc2)no1 (centres undefined) | 100 | 98 | . | 96 | 8 | ?
CCN(CC)c1ccc(/C=C2/C(=O)NC(=O)N(CC3CCCO3)C2=O)cc1 (centres undefined) | 99 | 101 | 14 | 103 | 8 | 100
C=CCn1c(O)c(C(C)=NCCc2ccccc2)c(=O)[nH]c1=O | 99 | 99 | 24 | 102 | 51* | 99
Nc1c([N+](=O)[O-])cc(F)c(N2CCNCC2)c1Br | 44* | 40 | 10 | 52* | 0 | 39* | Biotin-avidin=0;RGS8-Gao single=104;RGS7-Gao confirm=101;RGS16-Gao single=104;RGS4-Gao confirm=99;RGS19-Gao conf=89
OC12Oc3ccccc3C=C1N1CCC2CC1 (centres undefined) | 101 | 104 | 12 | 100 | 14 | 99
COc1ccccc1Cn1c(SCC#N)nc2cc(C(=O)N3CCC4(CC3)OCCO4)ccc2c1=O | 99 | 102 | 19 | 98 | 9 | 105
CC1Oc2cc3c(-c4c(O)cc(O)c5c(O)c6c(cc45)OC(C)C(C)C6=O)c(O)cc(O)c3c(O)c2C(=O)C1C (centres undefined) | 14* | 15* | . | 36* | 0 | ?
CCCn1cc(C(=O)O)cn1 | 97 | 99 | 13 | 101 | 9 | ?
CNCC1(c2ccccc2)CCCC1 | 102 | 100 | 30 | 100 | 12 | 100
COc1cc(NC(=O)CN2C3CCC2CC(O)(c2cccnc2)C3)cc(OC)c1 (centres undefined) | 104 | 100 | 11 | 100 | 49* | 113
Brc1ccc(CN2CCNCC2)s1 | 100 | 101 | 269* | 99 | 8 | 100
COc1ccc(NP(=O)(Nc2ccc(OC)cc2)Oc2ccccc2)cc1 | 100 | 106 | 15 | 98 | 23 | 104
CC(C)=CCOc1c2occc2cc2ccc(=O)oc12 | 101 | 101 | 18 | 102 | 11 | 99
C1=C(c2c[nH]c3ccccc23)CCNC1 | 167*[activator] | 133 | 24 | 107 | 14 | 151*[activator] | Biotin-avidin=2;RGS8-Gao single=99;RGS7-Gao confirm=135*[activator];RGS16-Gao single=103;RGS4-Gao confirm=110;RGS19-Gao conf=117
O=c1c2ccc(Cl)cc2[nH]c(=S)n1-c1cccnc1 | 107 | 107 | 13 | 104 | 12 | 109
O=c1[nH]c(=O)n(Cc2ccc(F)cc2)c(O)c1C=NCCCn1ccnc1 | 98 | 99 | 17 | 102 | 37 | 97
O=C1NC(c2cccnc2)Nc2sc3c(c21)CCCC3 (centres undefined) | 86 | 23* | 29 | 72 | 4 | 94 | RGS4-Gao HTS=86*;Biotin-avidin=-3;RGS8-Gao single=101;RGS7-Gao confirm=98;RGS16-Gao single=100;RGS4-Gao confirm=99;RGS19-Gao conf=94
SMILES | RGS4-Gao reg | RGS16-Gao HTS | GSH bead fluor | RGS8-Gao | Avidin fluor | RGS7-Gao | others
O=P(Nc1ccccc1)(Nc1ccccc1)Oc1ccccc1 | 80 | 10* | 30 | 62 | 5 | 81 | RGS4-Gao HTS=80*;Biotin-avidin=0;RGS8-Gao single=99;RGS7-Gao confirm=106;RGS16-Gao single=103;RGS4-Gao confirm=105;RGS19-Gao conf=106
COc1ccc(C(=O)C23CN4CN(CN(C4)C2)C3)cc1 | 102 | 113 | 10 | 104 | 51* | 116
CC1(C)CSC(Nc2ccc(F)c(Cl)c2)=N1 | 104 | 109 | 253* | 105 | 7 | 103
BrCC1C[n+]2c(SCc3ccccc3)nc3sc4c(c3c2O1)CCCC4 (centres undefined) | 249*[activator] | 221*[activator] | . | 119 | 117* | ? | Biotin-avidin=0;RGS8-Gao single=93;RGS7-Gao confirm=89;RGS16-Gao single=91;RGS4-Gao confirm=93;RGS19-Gao conf=85
CN1CCN(Cc2ccccc2Sc2ccccc2)CC1 | 99 | 103 | 7 | 99 | 5 | 98
O=C1NC(=O)C2(Cc3ccccc3N3CCCC32)C(=O)N1c1ccccc1 (centres undefined) | 99 | 100 | 23 | 99 | 54* | 111
CCC(=NCCN1CCOCC1)c1c(O)n(-c2ccccc2C)c(=O)[nH]c1=O | 105 | 150 | 26 | 110 | 11 | 106
Cn1nc(-c2ccc(OCC(=O)N3CCN(Cc4ccccc4)CC3)cc2)c2ccccc2c1=O | 35*! | 38 | 29 | 66 | 1 | 42*! | Biotin-avidin=0;RGS8-Gao single=101;RGS7-Gao confirm=104;RGS16-Gao single=100;RGS4-Gao confirm=101;RGS19-Gao conf=87
CN(C)CCN=Cc1c(O)n(-c2cccc(C(F)(F)F)c2)c(=O)[nH]c1=O | 100 | 109 | 266* | 98 | 10 | 97

Bioassay records deposited in PubChem by NMMLSC.
